Results on twelve compounds are retold here after PubChem BioAssay (EPA / NIEHS).

Structures are written as SMILES. Active and inactive are the calls of the source. Rule for the calls: active = hit-call score of the fitted dose curve at least 0.9, where 1 is the maximum; inactive = score below 0.9.

This test is described as follows: CEETOX_H295R_ESTRONE: CeeTox H295R High-throughput Steroidogenesis Assay for Estrone (AID 2283441).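 For AC50: human adrenal H295R cells prestimulated with forskolin for two days.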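 Note: estrone secreted into medium measured by LC-MS/MS after dansyl derivatization.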 The conditions noted are these: actives raise or lower the signal. The protocol:
CEETOX_H295R is a cell-based, multiplexed-readout assay that uses H295R, a human adrenal gland cell line, with measurements taken at 48 hours after chemical dosing in a 96-well plate.CEETOX_H295R_ESTRONE is one of 23 assay component(s) measured or calculated from the CEETOX_H295R assay. It is designed to make measurements of hormone induction, a form of inducible reporter, as detected with absorbance signals by HPLC-MS-MS technology.Data from the assay component CEETOX_H295R_ESTRONE was analyzed into 1 assay endpoint. This assay endpoint, CEETOX_H295R_ESTRONE, was analyzed with bidirectional fitting relative to DMSO as the negative control and baseline of activity. Using a type of inducible reporter, gain or loss-of-signal activity using HPLC-MS-MS was used to understand synthesis of Estrone in H295R cell line at 48hr of chemical exposure. To generalize the intended target to other relatable targets, this assay endpoint is annotated to the steroid hormone intended target family, where the subfamily is estrogens.
Cell culture and media preparation procedures were conducted in accordance with OECD Test No. 456 guidelines, with minor modifications. H295R cells (ATCC CRL-2128) were expanded for 5 passages and frozen in batches in liquid nitrogen. Prior to the steroidogenesis assay, H295R cells were thawed and passed at least 4 times. The maximum passage was 10. […] After seeding cells into 96-well plates at 50-60% confluency, cells were allowed to adhere overnight. Prior to chemical testing, culture medium was replaced with 175 uL medium containing 10 uM forskolin to stimulate steroidogenesis for 48 hours. Following prestimulation, forskolin medium was replaced with medium containing test chemical solubilized in DMSO (ensuring a final concentration of 0.1% DMSO). Test chemicals were incubated for 48 hours, then the medium was removed and split into 2 vials containing approximately 75uL each, and stored at -80 C prior to hormone analysis. For steroid quantification, media samples were shipped to OpAns, LLC (Durham, NC) on dry ice, and samples were thawed to room temperature prior to liquid-liquid extraction. Steroid hormones were extracted from media samples using methyl tertbutyl ether (MTBE). An extra derivatization with dansyl chloride was included for estrogen (estrone and estradiol) detection only. Steroid hormones were separated by HPLC, eluted using a reverse phase C18 gradient with electrospray positive ionization, followed by quantification by tandem mass spectrometry (MS/MS). Data were acquired on a MassHunter Workstation Acquisition version B03.01 (Agilent Technologies, Inc.) and processed using MassHunter Quantitative Analysis for QQQ. Accuracy was determined for each hormone analyte from 3 standards to determine upper and lower limits of quantification (ULOQ and LLOQ, respectively) using a 7-point standard curve. Precision and accuracy of the extraction and quantification methods were calculated as the percent relative standard deviation (%RSD) of the spiked standards and percent spiked standard recovered, respectively. The goal was to achieve 100% accuracy (i.e., recover all spiked-in standard at quantification with minimal loss during run time) and good precision (i.e., have %RSD <15% to ensure reproducibility). Test medium was removed following chemical exposure, and cell viability was evaluated in the same wells by MTT. MTT procedures were as follows: after removal of test medium, 500 uL of 0.5 mg/ml of 3-[4,5-dimethylthiazol-2-y]2,5-diphenyltetrazoliumbromide solution was added to the cells. Following a 4-hour incubation at 37 C and 5% CO2 to allow formazan-crystal formation, the MTT solution was removed and blue formazan salt crystals were solubilized using 500uL anhydrous isopropanol with shaking for 20 minutes. Absorbance was read at 570 and 650nm using a Packard Fusion microplate reader. Background correction of absorbance units was used to determine percent change relative to controls. […] […]
In the case of `CCOP(=S)(OCC)SCSP(=S)(OCC)OCC`, the compound was called inactive.

On to `Oc1ccc(-c2ccccc2)cc1`, for which the compound was called inactive.

`Fc1ccc(C2(Cn3cncn3)OC2c2ccccc2Cl)cc1` (configuration not stated): the AC50 is 2030 nM (active).

For the compound `CCOP(=S)(OCC)Oc1nc(Cl)c(Cl)cc1Cl`, the compound was called inactive.

With `C[C@]12CC[C@H](O)CC1=CC[C@@H]1[C@@H]2CC[C@]2(C)C(=O)CC[C@@H]12`, the outcome was inactive.

In the case of `O=C(Nc1ccc2[nH]ccc2c1)c1cc2cc(F)ccc2n1Cc1cccc(F)c1`, the result was inactive.

`C(=NC1CCCCC1)=NC1CCCCC1`: the compound was called inactive.

Take `Nc1ccc(-c2ccc(N)c(Cl)c2)cc1Cl`: the result was inactive.

For `C=CC(=O)N(C)C`, the compound was classed as inactive.

On to `NNC(=S)NN`, for which the result was inactive.

For the compound `CCOP(=S)(OCC)SCCS(=O)(=O)CC`, the result was inactive.

With `CCCCCCCCC(=O)NCc1ccc(O)c(OC)c1`, the call was inactive.

What is called AC50 is the midpoint of the concentration-response curve, whichever way the signal moves.
